Among all 52,000 compounds or so, about 4,300 (8.3%) were called active. This excerpt belongs to a sample that is enriched for actives. Unmarked numbers belong to inactive results. Cut-off read from the data, not from the text of the source: active = survival mostly below about 52% (no sharp cut-off); inactive = mostly above about 56%.
system: DeltatarO mutant; test: S. aureus survival, RN4220 and DeltatarO strains – OD600, teichoic acid synthesis inhibitors, primary screen (AID 463173); conditions: S. aureus RN4220 wild type/DeltatarO growth, OD600, 18 h, stronger effect = lower value, screened at 18.75 µg/mL (by protocol)

| SMILES | survival |
| --- | --- |
| O=C(NCCc1ccc(Cl)cc1)c1cc2c(s1)-c1ccccc1OC2 | 61% |
| COc1cc(OC)cc(C(=O)Nc2ccc3oc(-c4ccccc4C)nc3c2)c1 | 34% (active) |
| Cc1cccc(OCC(=O)Nc2ccc(Cl)c(-c3nc4ccccc4[nH]3)c2)c1 | 38% (active) |
| Cc1ccc(-c2cc(C(F)(F)F)n3nc(C(=O)Nc4sc5c(c4C#N)CCC(C)C5)cc3n2)cc1 (stereo not drawn) | 95% |
| COc1ccc(NC(=O)C2=CC(c3ccc4c(c3)OCO4)=NS(=O)(=O)N2C)cc1OC | 79% |
| Cc1cccc2c1-c1sc(C(=O)N(C)c3cccc(C(F)(F)F)c3)cc1CO2 | 52% |
| Cc1ccc(C)c(NC(=O)Cn2cc(S(=O)(=O)c3ccc(F)cc3)c(=O)c3cc(F)ccc32)c1 | 87% |
| Cc1ccc2nc(NC(=O)c3nc(SCc4ccccc4C)ncc3Cl)sc2c1 | 98% |
| O=C(CSc1oc(-c2ccc(F)cc2)nc1S(=O)(=O)c1ccc(Cl)cc1)c1ccccc1 | 45% (active) |
| CC(=O)N1CCN(C(=O)C(=O)Nc2c3c(nn2-c2ccc(Cl)cc2)CSC3)CC1 | -1% (active) |
| CCC1C=CCC2C(=O)N(CC(=O)NCCC3=CCCCC3)C(=O)C12 (stereo not drawn) | 73% |
| CSc1ncc(C(=O)NCc2ccc(C)cc2)c(C)n1 | 69% |
| Cc1ccc(NC(=O)CCS(=O)(=O)c2cccc3nonc23)cc1Cl | 71% |
| O=C(CSc1nc(-c2ccc(F)cc2)[nH]c1-c1ccc(F)cc1)Nc1ccc2c(c1)OCCO2 | 76% |
| Cc1ccc(CNC(=O)CSCc2nc(-c3cccc(C)c3)oc2C)cc1 | -5% (active) |
| COc1ccc(OC)c(NS(=O)(=O)c2ccc3c(c2)C(C)(C)C(=O)N3C)c1 | 48% (active) |
| O=C(c1ccccc1)n1nnc2ccccc21 | 106% |
| O=S(=O)(Nc1cccc(-c2ccc(N3CCCCCC3)nn2)c1)c1ccccc1 | 6% (active) |
| Cc1ccccc1Nc1c(-c2ccc(N3CCOCC3)cc2)nc2ccc(Br)cn12 | 74% |
| COc1cccc(CNC(=O)CSc2nc(=O)[nH]c3c2CCC3)c1 | 80% |
| CCOC(=O)c1cccc(NC(=O)CCS(=O)(=O)c2ccc(Br)s2)c1 | 71% |
| CCOC(=O)/C(C#N)=C\c1ccc(Br)s1 | 93% |
| O=C(COCc1cc(-c2cccs2)on1)NCc1ccc(Cl)cc1 | 64% |
| Cc1ccc(NC(=O)c2cc(S(=O)(=O)NCCC3=CCCCC3)ccc2F)cc1C | 20% (active) |

| SMILES | survival |
| --- | --- |
| O=C(CSc1cn(CC(=O)N2CCCCC2)c2ccccc12)NCc1ccc(F)cc1 | 70% |
| CC1CCN(S(=O)(=O)c2ccc3c(c2)oc(=O)n3CC(=O)NCc2ccc(F)cc2)CC1 | 111% |
| Cc1ccccc1NC(=O)c1c(NC(=O)c2ccccc2)sc2c1CCC2 | 126% |
| COc1cccc(NC(=O)C(=O)NCC(c2cccnc2)N2CCN(c3ccccc3)CC2)c1 (stereo not drawn) | 97% |
| COc1cccc(CNCCSc2nnnn2C)c1OCc1ccc(Cl)cc1 | 62% |
| Cc1ccc(CNc2nccn(-c3cc(C)cc(C)c3)c2=O)cc1 | 95% |
| Cn1c(=O)c2c(nc(NCCCCO)n2Cc2ccccc2Cl)n(C)c1=O | 63% |
| CCSc1ncc(Cl)c(C(=O)Nc2c(C(=O)c3ccccc3)oc3ccccc23)n1 | 79% |
| COc1ccc(S(=O)(=O)N(C)CC(=O)NCc2ccc3c(c2)OCO3)cc1 | 89% |
| Cn1cc(-c2nnc(-c3ccccc3)o2)c2ccccc21 | 94% |
| COc1ccc(CCNC(=O)c2cc(Sc3cccc(Cl)c3)nc3ccccc23)cc1OC | 89% |
| COc1ccc(-c2cn3c(n2)sc2cc(C(=O)NCCCc4ccccc4)ccc23)cc1 | 65% |
| Cc1ccccc1OC(=O)CSc1nnc(-c2ccc(F)cc2)o1 | 63% |
| CCn1c(C(=O)NCc2ccccc2C)cc2oc3ccccc3c21 | 14% (active) |
| O=C(Cn1c(SCCOc2ccccc2Cl)nc2ccccc21)N1CCCCC1 | 34% (active) |
| COc1ccc(C)cc1NC(=O)N1CCN(c2cc(-c3noc(C)n3)ccc2C)CC1 | 88% |
| N#Cc1ccccc1NC(=O)CSc1nnc(N)s1 | 76% |
| Cc1ccc(Nc2c(-c3ccsc3)nc3cccc(C)n23)cc1 | 25% (active) |
| Cc1cccc(C)c1-n1ncc(C(=O)NCCCN2CCCCC2)c1C1CCN(C(=O)OC(C)(C)C)CC1 | 89% |
| CCCn1c(SCC(O)c2cccc(OC)c2)nc2ccccc21 (stereo not drawn) | 84% |
| COc1ccc(Cl)cc1NC(=O)c1nc(S(C)(=O)=O)ncc1N(Cc1ccc(C)cc1)Cc1ccco1 | 103% |
| Cc1cccc(CNC(=O)Cn2c(-c3cccs3)cc3ccccc32)c1 | 116% |
| COCCn1c(C)cc(O)c(C(c2ccccc2)N2CCN(CCO)CC2)c1=O (stereo not drawn) | 32% (active) |
| Cc1ccnc(NC(=O)c2c(C)oc3ncn(CC(C)C)c(=O)c23)c1 | 92% |

| SMILES | survival |
| --- | --- |
| O=C(NCc1ccc(Cl)cc1)c1ccc(Cn2c(=O)c3cccn3c3cccnc32)cc1 | 49% |
| Cc1cn2c(=O)cc(COC(=O)COc3ccccc3C)nc2s1 | 76% |
| CCOc1ccc(NC(=O)CSc2nnc3scc(-c4ccc(Cl)cc4)n23)cc1 | 48% |
| COc1ccccc1C(=O)OCc1cc(=O)n2nc(C3CCCCC3)sc2n1 | 97% |
| Cc1ccc(-n2cc(C(=O)Oc3cccc(C)c3)c3ccccc3c2=O)cc1 | 69% |
| O=C(CCC(=O)N1CC2CCCN2c2ccccc21)NCc1ccc(F)cc1 (stereo not drawn) | 0% (active) |
| O=C1[C@@H]2CSC(c3ccc(Cl)cc3)N2C(=O)N1c1ccccc1 (stereo partly drawn) | 71% |
| COc1ccc(-c2nc3sc(CCNC(=O)C(=O)Nc4ccc(OC)c(OC)c4)c(C)n3n2)cc1 | 84% |
| CC(=O)N1CCCc2cc(S(=O)(=O)N3CCC(C(=O)N(Cc4ccccc4)C(C)C)CC3)ccc21 | 76% |
| Cc1scc(CN2CCN(c3ccccc3F)CC2)c1C | 64% |
| O=C(CCN1N=C(c2ccccc2)CCC1=O)NCCc1ccc(Cl)cc1 | 122% |
| COc1cccc(-c2cnc(NCc3ccccc3Cl)n2C)c1 | 51% |
| CCn1c(=O)n(CC)c2cc(N3CCCC3)c(NC(=O)Nc3cc(C)cc(C)c3)cc21 | 91% |
| COc1cc(NC(=O)c2nn(C)c3c2CS(=O)(=O)c2ccccc2-3)cc(OC)c1 | 68% |
| Cc1ccc2c(c1)-c1ncc(C(=O)c3ccccc3O)cc1CO2 | 3% (active) |
| Cc1ccc2nc(CSc3nnc(NC(=O)COc4ccccc4)s3)cc(=O)n2c1 | 67% |
| Cn1cc(-c2cc3n(n2)CCC(=O)N3CCCC(=O)NCc2ccccc2Cl)c2ccccc21 | 109% |
| CCc1ccc(S(=O)(=O)c2nnn3c2nc(NCc2cccc(OC)c2)c2cc(Cl)ccc23)cc1 | 105% |
| CC(C)(Cc1ccc(O)cc1)NC(=O)c1ccccc1 | 86% |
| Cc1ccccc1C(=O)OCc1cc(=O)n2nc(C(C)C)sc2n1 | 81% |
| CCSc1ncc(Cl)c(C(=O)N(Cc2ccccc2)c2ccc(OC)cc2)n1 | 100% |
| Cc1ccc(N2C(=O)C3CN4CCCN4C3C2=O)cc1 (stereo not drawn) | 78% |
| Cc1cc2c(cc3c(SCc4ccc(Cl)cc4)nnc(C)n32)o1 | 57% |
| O=C(NCc1cccs1)c1ccc2c(c1)sc1nc(-c3ccccc3)cn12 | 82% |

| SMILES | survival |
| --- | --- |
| O=c1cc(CN2CCN(S(=O)(=O)c3ccc(Cl)cc3)CC2)nc2sc(-c3ccccc3F)nn12 | 104% |
| CCc1ccccc1NC(=O)C1CCN(c2nn3c(=O)cc(C)nc3s2)CC1 | 81% |
| CCCOc1ccc(OC(=O)c2c(-c3ccccc3Cl)noc2C)cc1 | 84% |
| CCOc1ccc(NC(=O)NCCN2CCN(c3ccccc3F)CC2)cc1 | 87% |
| COC(=O)c1ccc(NS(=O)(=O)c2ccc3[nH]c4c(c3c2)CCCCC4)cc1 | 91% |
| CCC(=O)N1CCc2cc(Br)cc(S(=O)(=O)N3CCC(C(=O)Nc4cccc(C)c4)CC3)c21 | 80% |
| Cc1cccc(NC(=O)CSc2nc3ccc(NC(=O)c4ccco4)cc3s2)c1 | 66% |
| Cc1cccc(N2CCN(C(=O)c3cccn4c(=O)c5cc(Cl)ccc5nc34)CC2C)c1 (stereo not drawn) | 66% |
| O=C(CCCc1nc(-c2ccc(Cl)cc2)no1)NCc1ccco1 | 54% |
| CCOc1ccc(-c2cc(C(=O)NCCc3ccc(C)cc3)c3ccccc3n2)cc1 | 52% (active) |
| CCSc1ncc(Cl)c(C(=O)N(Cc2ccccc2)Cc2ccco2)n1 | 106% |
| CCC1CN(C(=O)N2CCC(C(=O)NCc3ccc(C)o3)CC2)c2ccccc2O1 (stereo not drawn) | 87% |
| CCOC(=O)c1c(-c2ccccc2)oc2ccc(NS(=O)(=O)c3ccc(C)cc3C)cc12 | 47% |
| CCCCN(C)C(=O)CN1C(=O)c2cccnc2Oc2ccc(Cl)cc21 | 89% |
| O=C(Nc1ccc2oc(-c3ccc4ccccc4c3)nc2c1)c1cccc(Cl)c1Cl | 63% |
| Cc1ccc(NC(=O)CCn2nc(-c3ccccc3)c3ccccc3c2=O)c(C)c1 | 52% (active) |
| CCc1ccc(C2CC(=O)c3c([nH]c(C(=O)OCC4CCCCC4)c3C)C2)cc1 (stereo not drawn) | 89% |
| O=c1c2sc3ccccc3c2n(Cc2ccccc2)c(=O)n1CCc1ccccc1 | 71% |
| Cc1nn(CC(=O)NCc2ccccc2Br)c(=O)c2cc3occc3n12 | 132% |
| O=C(O)CCn1cnc2sc3c(c2c1=O)CCCC3 | 105% |
| C=Cc1ccc(Cn2c(=O)cc(C)c3c(C)nn(C)c32)cc1 | 8% (active) |

Source: PubChem BioAssay AID463173 (ICCB-Longwood Screening Facility, Harvard Medical School, 2010)
